Here are results for seven molecules from PubChem BioAssay (NCATS).

For test [1], the target named is Lysosomal acid glucosylceramidase (Homo sapiens) (UniProt P04062). The test can be described thus: Glucocerebrosidase-p2 (AID 348; in the data active = potency below about 10 µM; also: potency is read from the fitted curve at half-maximal effect). The settings on record: purified GBA, blue fluorogenic substrate, 40 min. The method in brief:
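Normal human glucocerebrosidase (0.2 nM) with blue fluorogenic substrate (80 uM final) in citrate/phosphate pH 5.9 with 10mM sodium taurocholate, 0.01% tween-20; 40 min RT, NaOH/glycine stop; fluorescence Ex 365/Em 440; AC50 from a titration from 0.6 nM upwards.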

Test [2] in a line: AP1 Signaling Pathway (AID 357; active = well fitted curve in either direction with a large enough effect, not every such curve was filed as active; also: % is scaled to controls: 0 for no effect and ±100 for the full control effect). As to conditions: ME-180 AP-1-bla reporter, EGF-induced, beta-lactamase ratio, 5 h; at 7.69 µM (top of the series) unless noted. The method in brief:
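AP-1-bla ME-180 cells with beta-lactamase reporter under AP-1 response element, stimulated with EC50 EGF; compounds titrated, 5 hours at 37 degrees Celsius. CCF4 read at 460/530 nm ratio; positive and negative modulators judged by AC50.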

The target of test [3] is Cytochrome P450 1A2 (Homo sapiens) (UniProt P05177). The test can be described thus: p450-cyp1a2 (AID 410; calls by dose curve; also: potency is read from the fitted curve at half-maximal effect). The settings on record: recombinant CYP1A2, luciferin-ME demethylation, luminescence; series mostly up to 57 µM. In outline:
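20nM CYP1A2, 100uM Luciferin-ME (=Km), 100mM KPO4; cpd 10 min RT; +NADPH regen, 60 min RT; stop/detect 20 min; luminescence. Normalized to furafylline 57 uM = full inhibition.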

A short description of test [4]: NFAT Signaling Pathway (AID 444; active = well fitted curve in either direction with a large enough effect, not every such curve was filed as active;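 also: carbachol stimulus at about its EC50 of 1 µM final; % is scaled to controls: 0 for no effect and ±100 for the full control effect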). As to conditions: Jurkat NFAT-bla M1, carbachol, beta-lactamase ratio, 5 h; at 7.69 µM (top of the series) unless noted. In outline:
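Jurkat cells carrying an NFAT-driven β-lactamase reporter and co-transfected muscarinic M1 receptor were treated with compound plus carbachol (1 uM final, an EC50 level) for 5 h at 37 °C. CCF4 loading followed for 1 h at RT; 460/530 nm ratio gave %activity.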

Test [5] can be described thus: Stat Signaling Pathway (AID 446; active = well fitted curve in either direction with a large enough effect, not every such curve was filed as active;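 also: ME-180 cervical cancer cells given 40 pM IL-6 alongside compound; SIE-controlled beta-lactamase reporter measured as 460/530 nm FRET emission ratio; % is scaled to controls: 0 for no effect and ±100 for the full control effect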). As to conditions: ME-180 SIE beta-lactamase reporter, IL-6 stimulated, 5 h; at 7.69 µM (top of the series) unless noted. The method in brief: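 Emission at 460 and 530 nm (excitation 405 nm) reports SIE-controlled beta-lactamase in ME-180 cells. Cells received compound with 40 pM IL-6 for 5 hrs at 37 C; data scaled between 300 pM IL-6 and 125 nM JAK-inhibitor controls.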

Test [6] concerns the target Glucocorticoid receptor (Homo sapiens) (UniProt P04150). The test can be described thus: GR-GFP Redistribution (AID 450;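 active = compounds whose dose series gives a full or clear partial fitted curve of increased nuclear translocation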; also: potency is read from the fitted curve at half-maximal effect). As to conditions: U2OS GR-GFP nuclear translocation, laser cytometry, 2 h.
The target is the same in test [7]. The experiment in a line: GR-EFC Redistribution (AID 451; calls by dose curve; also: potency is read from the fitted curve at half-maximal effect). As to conditions: CHO-K1 GR-EFC translocation, beta-gal luminescence, 2 h. In outline: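 CHO-K1 cells stably expressing nuclear-localized β-gal enzyme acceptor and GR fused C-terminally to the enzyme donor fragment; ligand-driven nuclear translocation restores β-gal by complementation. Compounds titrated up to 46 uM final, 2 h at 37 °C; luminescence read.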

Test [8] concerns the target Mitogen-activated protein kinase 10 (Mus musculus) (UniProt Q61831). The experiment in a line: JNK3 AlphaScreen Assay (AID 530; active = well fitted curve in either direction with a large enough effect, not every such curve was filed as active;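 also: kinase came from lysate of stimulated human HepG2 cells; % is scaled to controls: 0 for no effect and ±100 for the full control effect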). The settings on record: JNK3 lysate, c-Jun phosphorylation; series mostly up to 57.1 µM. In outline: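 Biotinylated GST-cJun(1-79) served as substrate for JNK3 in HepG2 lysates stimulated with IL-1beta and TNF-alpha. ATP was 10 uM final, pH 7.6. Ser73 phosphorylation was quantified by AlphaScreen (680 nm excitation).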

Test [9] can be described thus: qHTS Assay for Identification of Small Molecule Agonists for Hypoxia Response Element Signaling Pathway (AID 914; active = well fitted activation curve with a large enough effect in the signal ratio, with a control signal flat, not every such curve was filed as active; the % refers to the signal ratio; also: % of control where 0% means no effect). As to conditions: ME-180 (cervical carcinoma) HRE-bla reporter, beta-lactamase ratio, CoCl2, 17 h; activation: stronger effect = higher value. In outline:
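Read-out: CCF4 FRET ratio of 460nm to 530nm emission (excitation 405nm) after 2.5 hours at room temperature, taken from HRE-bla ME-180 cells that had been exposed to compound and EC50 CoCl2 for 17 hours.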
A general note: qHTS replaces the single test concentration by a dilution series.

For test [10], the target named is Dual specificity protein kinase CLK4 (Homo sapiens) (UniProt Q9HAZ1). The experiment in a line: qHTS Assay for Inhibitors of CDC-like Kinase 4 (ADP-Glo Assay) (AID 1771). Also: nearly all actives have a fitted effect of over 70% in size. Also: potency is read from the fitted curve at half-maximal effect. As to conditions: recombinant CLK4, ADP-Glo luminescence; series mostly up to 80 µM. The method in brief:
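25 nM Clk4, 100 uM RS peptide, 1 uM ATP (final); 2 mM MgCl2, 0.5 mM EGTA, 2.5 mM DTT, 0.01% Triton X-100; 1 hr RT. ADP-Glo readout: ATP depletion 45 min, conversion/luciferase 30 min, luminescence.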

For test [11] the target is unchanged. The test can be described thus: qHTS Assay for Inhibitors of CDC-like Kinase 4 (ADP-FP Assay) (AID 1795).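 Also: recombinant human CLK4 phosphorylating RS repeat peptide at 1 µM ATP; % is scaled to controls: 0 for no effect and ±100 for the full control effect; nearly all actives have a fitted effect of over 60% in size.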 The settings on record: Transcreener ADP fluorescence polarization; series mostly up to 50 µM. In outline: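 FP readout: Orange Transcreener ADP2 tracer (4 nM) plus ADP antibody, read after 30 min at room temperature. Kinase step: 6.25 nM Clk4, 100 uM RS peptide, 1 uM ATP, pH 7.5, 1 h.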

The target in test [12] is Ubiquitin carboxyl-terminal hydrolase 1 (Homo sapiens) (UniProt O94782). The test can be described thus: Inhibitors of USP1/UAF1: Pilot qHTS (AID 504865).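 Also: rhodamine fluorescence freed from ubiquitin-rhodamine substrate followed over time; top concentration of the series differs between compounds; % is scaled to controls: 0 for no effect and ±100 for the full control effect; nearly all actives have a fitted effect of over 35% in size.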 The settings on record: purified USP1/UAF1, Ub-rhodamine cleavage fluorescence; series mostly up to 54.9 µM. In outline:
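1nM USP1/UAF1 + cpd, 15 min RT; start w/ Ub-Rho 150nM final; kinetic FL 480/540 nm, 6 reads q60 s. Buffer 50mM HEPES pH 7.8, 0.5mM EDTA, 1mM TCEP, 0.01% Tween-20, 0.1 mg/ml BSA.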

Test [13] in a line: Primary qHTS for small molecule stabilizers of the endoplasmic reticulum resident proteome: Secreted ER Calcium Modulated Protein (SERCaMP) assay (AID 1508630). Also: % is scaled to controls: 0 for no effect and ±100 for the full control effect. The settings on record: SH-SY5Y GLuc-SERCaMP (Gaussia luciferase released on ER calcium loss) secretion, thapsigargin, luminescence; series mostly up to 38.4 µM. The method in brief: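 The SH-SY5Y reporter protocol was run at 3 concentrations up to 38.3 uM (primary) or 11 concentrations (follow-up): 16 h compound, 100 nM thapsigargin for 4 h, then extracellular luciferase luminescence.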

Test [14] deals with 3',5'-cyclic-AMP phosphodiesterase 4B (Homo sapiens) (UniProt Q07343). The test can be described thus: qHTS Assay for Inhibitors of PDE-IV (AID 607; active = well fitted activation curve with a large enough effect in the main read-out, with a control signal flat, not every such curve was filed as active; also: % of control where 0% means no effect). The settings on record: HEK293 ACTOne CNG channel cells, membrane potential fluorescence; series mostly up to 22.9 µM. In outline:
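The readout is membrane depolarisation from a cAMP-sensing CNG channel, detected with a potential dye at ex 535/em 590. Cells were HEK293-derived (endogenous PDE-IV) at 1000 cells/well, titrated up to 22.9 uM final.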

The target in test [15] is Cytochrome P450 3A4 (Homo sapiens) (UniProt P08684). The experiment in a line: qHTS Assay for Inhibitors and Substrates of Cytochrome P450 3A4 (AID 884). Also: potency is read from the fitted curve at half-maximal effect; nearly all actives have a fitted effect of over 50% in size. As to conditions: recombinant CYP3A4, Luciferin-PPXE luminescence; series mostly up to 57.1 µM. In outline:
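Luminescent readout of luciferin produced by CYP3A4 (20 nM) dealkylation of Luciferin-PPXE, 25 uM (its KM). NADPH-driven reaction ran 60 min at RT after 10 min compound preincubation; data scaled to 57 uM ketoconazole as 100% inhibition.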

Test [16] shares this target. The test can be described thus: qHTS Assay for Activators of Cytochrome P450 3A4 (AID 885). Also: nearly all actives have a fitted effect of over 65% in size. The settings on record: recombinant CYP3A4, Luciferin-PPXE luminescence, 60 min; series mostly up to 57.1 µM. The method in brief: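 Activators are scored by enhanced luminescence from CYP3A4 conversion of luciferin-PPXE (25uM, equal to KM) to luciferin, after 60 min at RT with an NADPH-regenerating system.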

Test [17] concerns the target Cytochrome P450 2C19 (Homo sapiens) (UniProt P33261). The test can be described thus: qHTS Assay for Inhibitors and Substrates of Cytochrome P450 2C19 (AID 899). Also: potency is read from the fitted curve at half-maximal effect; nearly all actives have a fitted effect of over 60% in size. The settings on record: recombinant CYP2C19, luciferin-H EGE luminescence; series mostly up to 57.1 µM. In outline: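 Human CYP2C19 (5nM) with Luciferin-H EGE at 10uM (its KM) in 50mM KPO4 was preincubated with compound for 10 min at 37C. NADPH regeneration started a 60 min 37C reaction. Luciferin was read by luminescence, normalized to 57uM ketoconazole.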

Unmarked numbers belong to inactive results. Records with an inconclusive call do not appear. The source made the active and inactive calls. Unless noted, calls follow the shape of the dose curve; as a rule, active = well fitted curve in the direction sought with a large enough effect; inconclusive = small, poorly fitted or top-dose-only effect, or another doubt; inactive = no such curve, though single readings can be large; an effect the other way counts as inactive or inconclusive. Bounds are passed on as bounds.

Sequence of Glucocorticoid receptor (Homo sapiens) (P04150 whole entry, looked up, the tested form may be a part): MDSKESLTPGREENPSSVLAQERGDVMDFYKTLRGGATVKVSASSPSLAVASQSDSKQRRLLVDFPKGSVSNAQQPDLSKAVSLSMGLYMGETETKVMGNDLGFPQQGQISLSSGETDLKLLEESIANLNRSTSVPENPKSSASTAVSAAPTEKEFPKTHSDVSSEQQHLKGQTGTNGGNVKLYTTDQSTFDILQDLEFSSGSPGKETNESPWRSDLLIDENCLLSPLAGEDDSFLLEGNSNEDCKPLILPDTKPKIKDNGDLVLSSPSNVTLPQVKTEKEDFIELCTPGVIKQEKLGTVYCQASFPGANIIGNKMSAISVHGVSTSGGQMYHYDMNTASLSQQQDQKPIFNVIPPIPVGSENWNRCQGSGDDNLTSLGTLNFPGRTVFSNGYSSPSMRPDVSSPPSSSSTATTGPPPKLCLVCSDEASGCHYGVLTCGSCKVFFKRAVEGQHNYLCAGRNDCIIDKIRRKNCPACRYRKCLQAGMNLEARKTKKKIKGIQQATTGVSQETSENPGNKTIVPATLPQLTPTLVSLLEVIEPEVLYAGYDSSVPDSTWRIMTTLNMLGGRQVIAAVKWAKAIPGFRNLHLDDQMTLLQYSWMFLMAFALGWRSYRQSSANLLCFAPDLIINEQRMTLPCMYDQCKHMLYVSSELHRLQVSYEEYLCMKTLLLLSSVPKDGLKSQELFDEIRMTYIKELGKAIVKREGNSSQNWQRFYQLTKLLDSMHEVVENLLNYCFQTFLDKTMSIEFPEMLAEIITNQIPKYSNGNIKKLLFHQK
Sequence of Lysosomal acid glucosylceramidase (Homo sapiens) (P04062 whole entry, looked up): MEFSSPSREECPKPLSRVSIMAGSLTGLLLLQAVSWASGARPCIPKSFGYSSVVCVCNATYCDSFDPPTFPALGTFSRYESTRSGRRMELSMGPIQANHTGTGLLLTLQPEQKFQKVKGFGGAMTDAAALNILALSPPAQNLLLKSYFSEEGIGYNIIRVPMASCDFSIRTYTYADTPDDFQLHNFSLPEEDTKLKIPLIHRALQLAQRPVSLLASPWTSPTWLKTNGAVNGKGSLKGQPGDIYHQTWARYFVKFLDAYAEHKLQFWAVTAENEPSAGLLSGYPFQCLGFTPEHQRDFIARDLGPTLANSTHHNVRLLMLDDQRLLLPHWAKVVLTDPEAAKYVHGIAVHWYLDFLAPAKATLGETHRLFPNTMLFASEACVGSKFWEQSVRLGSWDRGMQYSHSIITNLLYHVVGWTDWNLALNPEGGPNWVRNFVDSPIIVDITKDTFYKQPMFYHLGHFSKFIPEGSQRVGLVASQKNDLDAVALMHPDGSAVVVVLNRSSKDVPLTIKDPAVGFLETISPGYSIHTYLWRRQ
Sequence of Ubiquitin carboxyl-terminal hydrolase 1 (Homo sapiens) (O94782 whole entry, looked up): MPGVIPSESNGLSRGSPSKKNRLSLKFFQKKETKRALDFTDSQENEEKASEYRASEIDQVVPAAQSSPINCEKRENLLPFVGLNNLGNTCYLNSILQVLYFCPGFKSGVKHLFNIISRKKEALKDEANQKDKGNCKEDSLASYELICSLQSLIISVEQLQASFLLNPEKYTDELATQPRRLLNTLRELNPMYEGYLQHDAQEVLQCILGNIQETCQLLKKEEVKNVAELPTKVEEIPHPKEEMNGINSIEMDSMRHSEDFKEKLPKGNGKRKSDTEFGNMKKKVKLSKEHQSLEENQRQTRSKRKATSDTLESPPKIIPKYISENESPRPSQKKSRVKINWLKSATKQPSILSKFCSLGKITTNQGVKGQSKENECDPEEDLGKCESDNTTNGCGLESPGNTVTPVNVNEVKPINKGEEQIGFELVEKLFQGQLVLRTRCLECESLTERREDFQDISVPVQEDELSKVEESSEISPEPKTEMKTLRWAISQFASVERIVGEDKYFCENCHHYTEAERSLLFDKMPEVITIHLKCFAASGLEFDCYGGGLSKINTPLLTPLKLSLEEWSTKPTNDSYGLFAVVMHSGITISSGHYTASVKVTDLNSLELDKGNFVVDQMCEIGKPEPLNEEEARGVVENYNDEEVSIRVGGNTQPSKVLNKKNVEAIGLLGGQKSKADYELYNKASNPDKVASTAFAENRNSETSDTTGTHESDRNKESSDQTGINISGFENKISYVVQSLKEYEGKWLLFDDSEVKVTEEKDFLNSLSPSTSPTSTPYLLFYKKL
Sequence of Cytochrome P450 3A4 (Homo sapiens) (P08684 whole entry, looked up): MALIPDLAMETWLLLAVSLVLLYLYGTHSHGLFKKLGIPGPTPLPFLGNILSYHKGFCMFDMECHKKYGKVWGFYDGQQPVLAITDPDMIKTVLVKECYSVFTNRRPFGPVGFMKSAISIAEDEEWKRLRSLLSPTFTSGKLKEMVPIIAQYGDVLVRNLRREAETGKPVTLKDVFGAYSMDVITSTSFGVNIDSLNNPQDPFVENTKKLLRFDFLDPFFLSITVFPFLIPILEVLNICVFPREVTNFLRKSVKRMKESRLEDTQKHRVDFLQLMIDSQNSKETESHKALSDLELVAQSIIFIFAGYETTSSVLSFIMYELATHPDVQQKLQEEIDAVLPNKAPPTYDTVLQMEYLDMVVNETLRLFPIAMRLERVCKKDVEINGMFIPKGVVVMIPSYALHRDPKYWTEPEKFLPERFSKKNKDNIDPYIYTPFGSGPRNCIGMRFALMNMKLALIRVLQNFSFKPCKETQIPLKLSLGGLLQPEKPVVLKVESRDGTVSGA
Sequence of Dual specificity protein kinase CLK4 (Homo sapiens) (Q9HAZ1 whole entry, looked up): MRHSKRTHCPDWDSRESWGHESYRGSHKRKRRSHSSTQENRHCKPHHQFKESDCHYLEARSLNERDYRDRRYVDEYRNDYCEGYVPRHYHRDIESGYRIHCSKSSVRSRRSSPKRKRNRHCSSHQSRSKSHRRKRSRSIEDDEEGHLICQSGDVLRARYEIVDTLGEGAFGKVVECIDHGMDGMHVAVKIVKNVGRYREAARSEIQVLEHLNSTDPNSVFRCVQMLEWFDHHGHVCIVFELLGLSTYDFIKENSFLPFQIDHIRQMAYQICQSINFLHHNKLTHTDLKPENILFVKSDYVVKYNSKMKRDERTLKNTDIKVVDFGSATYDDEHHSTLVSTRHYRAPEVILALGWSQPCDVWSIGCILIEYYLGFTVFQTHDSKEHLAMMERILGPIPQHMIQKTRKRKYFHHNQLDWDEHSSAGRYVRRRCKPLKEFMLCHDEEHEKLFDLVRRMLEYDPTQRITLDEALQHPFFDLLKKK
Sequence of Cytochrome P450 1A2 (Homo sapiens) (P05177 whole entry, looked up): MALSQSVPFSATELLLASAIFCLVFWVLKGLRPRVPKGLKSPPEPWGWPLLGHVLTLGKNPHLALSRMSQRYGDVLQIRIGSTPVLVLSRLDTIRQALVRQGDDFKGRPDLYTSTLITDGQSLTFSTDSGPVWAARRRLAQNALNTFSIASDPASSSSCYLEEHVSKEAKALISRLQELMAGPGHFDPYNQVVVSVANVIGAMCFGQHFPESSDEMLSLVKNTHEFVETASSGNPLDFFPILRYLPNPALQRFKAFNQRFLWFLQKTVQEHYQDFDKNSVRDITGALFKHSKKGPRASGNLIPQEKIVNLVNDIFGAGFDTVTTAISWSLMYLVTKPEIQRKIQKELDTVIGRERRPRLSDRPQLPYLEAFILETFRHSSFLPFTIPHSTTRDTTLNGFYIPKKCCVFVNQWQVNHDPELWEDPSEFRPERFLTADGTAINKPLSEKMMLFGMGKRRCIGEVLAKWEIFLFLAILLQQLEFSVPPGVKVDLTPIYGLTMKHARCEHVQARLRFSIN
Sequence of 3',5'-cyclic-AMP phosphodiesterase 4B (Homo sapiens) (Q07343 whole entry, looked up): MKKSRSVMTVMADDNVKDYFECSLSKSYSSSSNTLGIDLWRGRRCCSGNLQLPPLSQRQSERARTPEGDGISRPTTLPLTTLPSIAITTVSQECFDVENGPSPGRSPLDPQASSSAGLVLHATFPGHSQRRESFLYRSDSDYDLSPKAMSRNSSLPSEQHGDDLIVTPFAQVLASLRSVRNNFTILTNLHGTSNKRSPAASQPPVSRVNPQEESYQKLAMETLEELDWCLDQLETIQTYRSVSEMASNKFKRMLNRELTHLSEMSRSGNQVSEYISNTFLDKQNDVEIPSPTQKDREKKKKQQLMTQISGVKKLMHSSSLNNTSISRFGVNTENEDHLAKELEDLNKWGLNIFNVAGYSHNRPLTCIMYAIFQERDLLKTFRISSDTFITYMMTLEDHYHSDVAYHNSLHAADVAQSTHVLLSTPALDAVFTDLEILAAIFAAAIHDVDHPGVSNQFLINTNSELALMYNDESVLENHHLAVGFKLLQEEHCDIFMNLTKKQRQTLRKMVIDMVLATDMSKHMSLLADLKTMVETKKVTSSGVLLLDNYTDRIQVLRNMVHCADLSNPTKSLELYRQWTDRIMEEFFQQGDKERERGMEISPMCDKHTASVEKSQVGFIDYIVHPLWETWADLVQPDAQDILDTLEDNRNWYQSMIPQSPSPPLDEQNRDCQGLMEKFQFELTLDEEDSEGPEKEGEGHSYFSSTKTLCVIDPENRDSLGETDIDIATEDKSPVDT
Sequence of Cytochrome P450 2C19 (Homo sapiens) (P33261 whole entry, looked up): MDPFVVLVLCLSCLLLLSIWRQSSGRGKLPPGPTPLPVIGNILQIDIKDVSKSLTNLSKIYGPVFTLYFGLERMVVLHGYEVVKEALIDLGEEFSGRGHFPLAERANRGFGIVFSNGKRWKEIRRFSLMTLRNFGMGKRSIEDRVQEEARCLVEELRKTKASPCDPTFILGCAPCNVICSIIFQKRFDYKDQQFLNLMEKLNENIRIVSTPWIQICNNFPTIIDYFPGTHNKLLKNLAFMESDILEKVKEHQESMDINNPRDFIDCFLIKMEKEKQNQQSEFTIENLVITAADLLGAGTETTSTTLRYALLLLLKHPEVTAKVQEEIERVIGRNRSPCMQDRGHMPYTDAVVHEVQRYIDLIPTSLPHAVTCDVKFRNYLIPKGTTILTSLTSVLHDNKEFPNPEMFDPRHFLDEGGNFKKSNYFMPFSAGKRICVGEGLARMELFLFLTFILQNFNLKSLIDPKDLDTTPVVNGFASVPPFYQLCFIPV

On to `O=c1c(CCc2ccccc2)nc2cnc(N3CCOCC3)nc2n1CCc1ccccc1`, for which the Potency in [1] is above 11.4 µM; in [3] it was 25.1 µM (active); in test [6], above 9.22 µM; in test [7], above 46 µM. Besides, the activity change, negative = inhibition is 0.172% in [2] and 6.88% in test [4]. In addition, the activity, negative = inhibition in test [5] is -4.94%. Also, the Potency result in test [8], in [10], in test [11] and in test [12] was “inactive” in each case. For the same molecule, the activation in [9] was -4.33%. In addition, in test [13], the outcome was inactive.
As for `CCNc1ncc2nc(CCc3ccccc3)c(=O)n(C[C@H]3CCCO3)c2n1`, the activity change, negative = inhibition in test [2] was -23.9%; in [4], -3.48%. In addition, the values for the Potency in [6] and in [7] were above 9.22 µM and above 46 µM, respectively. Besides, the Potency result in test [8], in [10], in [11] and in test [12] was “inactive” in each case. The result in test [13] was inactive.
Regarding `COc1ncc2nc(-c3cccs3)c(=O)n(Cc3ccc(F)cc3)c2n1`, the Potency in test [1] was above 11.4 µM; in test [3] it was 3.16 µM (active); in [6], above 9.22 µM; in test [7] it was above 46 µM; in test [15], 3.16 µM (active). Moreover, the activity change, negative = inhibition in test [2] was 22.6%; in [4], 8.73%. Also, the Potency result in test [8], in test [14], in test [16], in [10], in [11] and in [12] was “inactive” in each case. Also, the outcome in test [13] was inactive.
In the case of `COc1ccc(CNc2cc(-c3ccccc3OC)ncn2)c(OC)c1`, the Potency in test [1] is above 11.4 µM; in [6], above 46 µM; in test [7], above 46 µM; in test [15] it was 6.31 µM (active); in test [17] it was 2 µM (active). The activity change, negative = inhibition is -6.46% in test [2] and 17.7% in [4]. Besides, in test [5], the activity, negative = inhibition is 5.25%. In addition, the Potency entry in test [8], in test [14], in [16], in test [10], in test [11] and in test [12] was “inactive” each time. Moreover, the outcome in test [13] was inactive.
With `COc1ccccc1-c1nc(N2CCOCC2)c2ccccc2n1`, the Potency was above 11.4 µM in [1]; 0.501 µM (active) in test [3]; above 46 µM in [6]; above 46 µM in [7]; 20 µM (active) in test [10]. Besides, the activity change, negative = inhibition in [2] is -9.32%; in [4] it was 10.4%. For the same molecule, the activity, negative = inhibition in [5] is 14.3%. The Potency result in test [8], in test [16], in [11] and in test [12] was “inactive” in each case. The result in [13] was inactive.
For the molecule `CN1CCN(c2ncc3nc(-c4cccs4)c(=O)n(Cc4ccc(F)cc4)c3n2)CC1`, the Potency was above 11.4 µM in [1], above 9.22 µM in test [6] and above 46 µM in [7]. The Potency entry in test [14], in test [10], in test [11] and in test [12] was “inactive” each time. Besides, the result in test [13] was inactive.
Consider `Cc1cnc(CNc2cc(-c3cccnc3)ncn2)cn1`, for which the activity change, negative = inhibition in test [2] is -14.2%; in [4], -1.2%. In addition, the Potency was 15.8 µM (active) in test [3], above 46 µM in test [7] and 31.6 µM (active) in test [10]. In addition, in [5], the activity, negative = inhibition was -0.57%. For the same molecule, the Potency entry in test [8], in [14], in test [16], in test [11] and in test [12] was “inactive” throughout. Further, the outcome in [13] was inactive.
